The assay has as its target T1, Croc (Drosophila melanogaster, UniProt P32027 54-175).
T1 sequence: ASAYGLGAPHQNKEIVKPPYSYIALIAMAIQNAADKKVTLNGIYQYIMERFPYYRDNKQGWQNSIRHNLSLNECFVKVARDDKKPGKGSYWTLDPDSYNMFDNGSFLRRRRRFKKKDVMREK
Put plainly: FP; 20 mM Tris-acetate pH 7.0, 50 "nM" NaCl as printed (probably mM), 0.01% Tween 20, 0.1 mM DTT; conventional titration. The settings on record: tags: N-GST (pGEX-6P-1, kept); dsDNA, one strand shown.
Regarding TTAGATGAATATA, the binding signal is 2300 Kd / Kd of best base at the position. TTAGATAAATATC: the binding signal was 2.74 Kd / Kd of best base at the position.

For TTAGATACATATA, the binding signal was 93.4 Kd / Kd of best base at the position. For TTAAATAAATATA, the binding signal was 1.66 Kd / Kd of best base at the position. Take TTCGATAAATATA: the binding signal was 33 Kd / Kd of best base at the position. For TAAGATAAATATA, the binding signal was 7.76 Kd / Kd of best base at the position. Take TTTGATAAATATA: the binding signal is 15.4 Kd / Kd of best base at the position. Same read-out and setting: for TTAGATAACTATA the value was 387 Kd / Kd of best base at the position; for TTAGATAAATCTA, 46 Kd / Kd of best base at the position. TTATATAAATATA: the binding signal was 2.66 Kd / Kd of best base at the position.

Regarding TTAGATAAATATT, the binding signal is 1.02 Kd / Kd of best base at the position. With TTAGATAAATGTA, the binding signal is 79 Kd / Kd of best base at the position. For the sequence TTAGAAAAATATA, the binding signal was 7.44 Kd / Kd of best base at the position. On to TTAGAGAAATATA, for which the binding signal was 48.4 Kd / Kd of best base at the position.

With TTGGATAAATATA, the binding signal was 5.64 Kd / Kd of best base at the position. Regarding TCAGATAAATATA, the binding signal is 51.8 Kd / Kd of best base at the position. On the same count and under the same terms, in the case of TTAGATATATATA it was 164 Kd / Kd of best base at the position. As for TTAGATAAATAGA, the binding signal was 5.76 Kd / Kd of best base at the position. The same measure, in the same setting: in the case of TTAGGTAAATATA it was 3.08 Kd / Kd of best base at the position. Regarding TTAGATAAATTTA, the binding signal was 35.4 Kd / Kd of best base at the position.

Turning to ATAGATAAATATA, the binding signal was 9.22 Kd / Kd of best base at the position. A word on the Kd: it is the free concentration of one partner at which half of the binding sites on the other are occupied at equilibrium, for simple one-to-one binding. The low end stands for a tighter complex, the high end for a looser complex. For TTAGATAAATATA, the Kd is about 300 pM.

In the case of TTAGATAAATACA, the binding signal was 1.16 Kd / Kd of best base at the position. The same measure, in the same setting: for TTACATAAATATA the value was 6.62 Kd / Kd of best base at the position. On to GTAGATAAATATA, for which the binding signal was 13.8 Kd / Kd of best base at the position. For the sequence TTAGATAAATAAA, the binding signal was 2.04 Kd / Kd of best base at the position. Take TTAGATAAAAATA: the binding signal was 380 Kd / Kd of best base at the position. As for TTAGATAAACATA, the binding signal is 1.86 Kd / Kd of best base at the position.

For TGAGATAAATATA, the binding signal was 76.4 Kd / Kd of best base at the position. With TTAGATAAATATG, the binding signal was 17.4 Kd / Kd of best base at the position. Take TTAGATAAGTATA: the binding signal is 95 Kd / Kd of best base at the position. On the same count and under the same terms, for TTAGACAAATATA the value was 16.3 Kd / Kd of best base at the position; for CTAGATAAATATA, 4.3 Kd / Kd of best base at the position. On the same count and under the same terms, in the case of TTAGATAATTATA it was 197 Kd / Kd of best base at the position; in that of TTAGATCAATATA, 8.58 Kd / Kd of best base at the position. As to TTAGATAAAGATA, the binding signal is 119 Kd / Kd of best base at the position. Turning to TTAGATAGATATA, the binding signal was 1160 Kd / Kd of best base at the position. Turning to TTAGTTAAATATA, the binding signal is 43.2 Kd / Kd of best base at the position. The same measure, in the same setting: in the case of TTAGCTAAATATA it was 38.6 Kd / Kd of best base at the position.

(Values after publication PMC5913336, “True equilibrium measurement of transcription factor-DNA binding affinities using automated polarization microscopy”.)
